Bioassay records deposited in PubChem BioAssay by National Center for Advancing Translational Sciences (NCATS).
The list is not random: actives were taken first. Their share in the collection is about 21%.
AMA1-RON2 inh: disrupts binding of P. falciparum AMA1 to RON2; AlphaScreen AMA1-biotinylated RON2 peptide binding; Potency, µM (series often up to 58.2 µM), for inactives: top-dose activity change, negative = inhibition, hits mostly inhibitors; 360,000 tested, 0.2% active; AID 720542;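 also: potency is read from the fitted curve at half-maximal effect; 0% = vehicle wells and -100% = peptide control; nearly all actives have a fitted effect of over 45% in size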
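AMA1 (3D7) with his tag at 25 nM final met compounds first, then biotinylated RON2 peptide at 25 nM; detection used donor plus acceptor beads, 10 µg/mL apiece, read by AlphaScreen after 30 min at room temperature.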
Pf growth 96h: P. falciparum growth inhibition at 96 hours | Potency, µM (doses to about 28.7 µM), inactives show at the top dose activity change, negative = inhibition, hits mostly inhibitors | AID 504834 | P. falciparum luciferase reporter growth, 96 h | 320,000 tested, 6.9% active; also: potency is read from the fitted curve at half-maximal effect; % is scaled to controls: 0 for no effect and ±100 for the full control effect
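P. falciparum expressing integrated firefly luciferase, in erythrocytes at 2% hematocrit, 0.05% parasitemia, incubated with compounds 96 h at 37 C, 5% CO2. Growth inhibition read as loss of luminescence; two-generation exposure targets delayed-death apicoplast inhibitors.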
Shiga inhibitor: Shiga toxin inhibition; inhibition, % at 38.7 µM; 290,000 tested, 9.2% active; Vero cells, Shiga toxin protein synthesis inhibition reporter; in the data active = inhibition mostly above about 28%, no sharp cut-off; inactive = mostly below about 43%; also: 0% is about no effect
CHX counter: affects cycloheximide protein synthesis inhibition readout, counter-screen | cell reporter, cycloheximide protein synthesis inhibition counterscreen | AID 2314 | max response, % | 300,000 tested, 12% active; in the data active = max response mostly above about 13%, no sharp cut-off; inactive = mostly below about 14%; also: read at 38.3 µM for the half of the compounds with a filed dose; 0% is about no effect
Pf growth 48h: P. falciparum growth inhibition at 48 hours (one generation); P. falciparum luciferase growth in erythrocytes, 48 h; Potency, µM (highest dose often 28.7 µM), without a hit: top-dose activity change, negative = inhibition, hits mostly inhibitors; 310,000 tested, 5.9% active; also: potency is read from the fitted curve at half-maximal effect; % is scaled to controls: 0 for no effect and ±100 for the full control effect
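Luciferase-expressing P. falciparum in infected erythrocytes (2% hematocrit, 0.1% parasitemia final) in RPMI 1640/0.5% Albumax were exposed to compound for 48 hours at 37 C, 5% CO2; growth read as luminescence.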
HCV inhibitor: HCV inhibition; Potency, µM (doses to about 41.8 µM), for inactives: at the highest dose activity change, negative = inhibition, most hits filed as inhibitors; 340,000 tested, 3.4% active; Huh7.5.1 HCVcc-Cre infection, luciferase reporter, 44 h; also: potency is read from the fitted curve at half-maximal effect; % is scaled to controls: 0 for no effect and ±100 for the full control effect
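1,000 cells/well; 4 h culture; + compound; + HCVcc-Cre (~0.5 moi); 44 h; luciferase substrate, RT 15 min; read 15 sec.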
An asterisk follows results filed as active; [ ] = another dose, or the depositor's remark. Unless noted, calls follow the shape of the dose curve; as a rule, active = well fitted curve in the direction sought with a large enough effect; inconclusive = small, poorly fitted or top-dose-only effect, or another doubt; inactive = no such curve, though single readings can be large; an effect the other way counts as inactive or inconclusive.

Results for CC(=O)c1ccc2c(c1)C1C=CCC1C(c1ccncc1)N2 (stereo unspecified) ?
AMA1-RON2 inh: -4%; Pf growth 96h: 132%; Shiga inhibitor: 97*; CHX counter: 18*; Pf growth 48h: -9%; HCV inhibitor: -20%

What do the screens show for `CCN1C(=O)[C@H]2[C@@H](c3ccc(-c4ccc(Cl)c(Cl)c4)c(OC)c3)N3CCCC[C@@]3(C(=O)OC)[C@H]2C1=O`?
AMA1-RON2 inh: -6%; HCV inhibitor: inconclusive

What do the screens show for `Cc1ccc(Oc2nc3ccccn3c(=O)c2/C=C(\C#N)C(=O)NC2CCS(=O)(=O)C2)c(C)c1` (stereo unspecified)?
AMA1-RON2 inh: -5%; Pf growth 96h: 10µM*; Shiga inhibitor: 4; CHX counter: -2; Pf growth 48h: inconclusive; HCV inhibitor: 19%

Results for COC(=O)C1C(c2ccc(OC)cc2)C(C(=O)OC)S(=O)(=O)C(CCN2CCCCC2)S1(=O)=O (stereo unspecified) ?
AMA1-RON2 inh: -17%; Pf growth 96h: -4%; Shiga inhibitor: 11; CHX counter: 13; Pf growth 48h: -22%; HCV inhibitor: 0%

What do the screens show for `Cc1ccc(NC(=O)CNc2ccc(OC(C)C)cc2)cc1`?
AMA1-RON2 inh: -2%; Pf growth 96h: 44%; Shiga inhibitor: 10; CHX counter: 16*; HCV inhibitor: -17%

Results for Cc1ccccc1NC(=O)/C(C#N)=C\c1cn(CC(=O)O)c2ccccc12 ?
AMA1-RON2 inh: 5%; Pf growth 96h: inconclusive; Shiga inhibitor: -16; CHX counter: 8; Pf growth 48h: -2%; HCV inhibitor: 3%

How did CCCCc1nc2cc(C(=O)N3CCC(O)CC3)ccc2o1 do in these assays?
AMA1-RON2 inh: -3%; Pf growth 96h: -26%; Shiga inhibitor: 47*; CHX counter: 38*; Pf growth 48h: 153%; HCV inhibitor: 10%

What do the screens show for `Cc1ccc(OCC(=O)Nc2ccccc2F)cc1C`?
AMA1-RON2 inh: -8%; Pf growth 96h: inconclusive; Shiga inhibitor: 81*; CHX counter: 36*; Pf growth 48h: 73%; HCV inhibitor: 10%

What do the screens show for `Cc1cc(C)c(NC(=O)c2cccc3c2C(=O)N(C2CCCCC2)C3)c(C)c1`?
AMA1-RON2 inh: 4%; Pf growth 96h: 44%; Shiga inhibitor: -5; CHX counter: -8; Pf growth 48h: 0%; HCV inhibitor: inconclusive

What do the screens show for `O=C(NCC(NS(=O)(=O)OCC(Cl)(Cl)Cl)c1ccccc1)C(F)(F)F` (stereo unspecified)?
AMA1-RON2 inh: 78%; Pf growth 96h: 24%; Shiga inhibitor: 9; CHX counter: -1; Pf growth 48h: 50%; HCV inhibitor: -17%

Results for Cc1sc2ncnc(N3CCC(C(=O)NNC(=O)COc4ccccc4Cl)CC3)c2c1C ?
AMA1-RON2 inh: 87%; Pf growth 96h: inconclusive; Pf growth 48h: 12µM*; HCV inhibitor: inconclusive

What do the screens show for `O=C(NCCCN1CCCCC1)c1ccc(CS(=O)c2ccc(Cl)cc2)o1` (stereo unspecified)?
AMA1-RON2 inh: 0%; Pf growth 96h: inconclusive; Shiga inhibitor: -5; CHX counter: -12; Pf growth 48h: 5%; HCV inhibitor: inconclusive

How did COc1ccc(C2=NN(S(C)(=O)=O)C(c3ccc4nccnc4c3)C2)cc1 (stereo unspecified) do in these assays?
AMA1-RON2 inh: 0%; Pf growth 96h: -10%; Shiga inhibitor: 60*; CHX counter: 79*; Pf growth 48h: 82%; HCV inhibitor: 7%

What do the screens show for `COC(=O)[C@@]12C[C@@H](CC(=O)NCCC(C)C)C(=O)N(Cc3ccc4c(c3)OCO4)C1=CCC(C)(C)C2`?
AMA1-RON2 inh: -17%

Results for O=C(N1CCCC1)N1CCN(c2ncnc3c(-c4ccc(Cl)cc4)nsc23)CC1 ?
Pf growth 96h: 1.9µM*; Shiga inhibitor: 97*; CHX counter: 34*; Pf growth 48h: 50%

Results for O=C(CSc1ccc(-c2ccccc2)nn1)Nc1ccc2c(c1)OCCO2 ?
AMA1-RON2 inh: -25%; Pf growth 96h: 98%; Shiga inhibitor: 74*; CHX counter: 79*; Pf growth 48h: 79%; HCV inhibitor: inconclusive

How did CCOC(=O)C1=NN(c2ccc(Cl)cc2)C(c2ccccc2)CC1=O (stereo unspecified) do in these assays?
AMA1-RON2 inh: -19%; Pf growth 96h: inconclusive; Shiga inhibitor: 0; CHX counter: -2; Pf growth 48h: 9.3µM*; HCV inhibitor: 9%

Results for Cc1nc(-c2cccnc2)sc1C(=O)N/N=C/c1ccccc1Cl ?
AMA1-RON2 inh: -25%; Pf growth 96h: 17%; Shiga inhibitor: -23; CHX counter: -2; Pf growth 48h: 9%; HCV inhibitor: 5%
